Source: PubChem BioAssay (NCI)
This is part of a sample that, as a whole, favours compounds with a hit. Of some 79,000 tested, about 15% had one in any assay. Calls of active or inactive are those of the source. Rule as the data show it: active = growth inhibition above about 70%; inactive = the rest.

Experiment: NCI Yeast Anticancer Drug Screen. Data for the wt2 strain (AID 169);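 also: 0% = growth of vehicle-treated yeast cultures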
Conditions: S. cerevisiae wt2 strain growth inhibition; at 11.0 µM; active compounds read high
How it was run: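 Growth of compound-treated yeast is measured and expressed as inhibition relative to vehicle-only controls.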

SMILES	growth inhibition
S=C(S)NN1CCOCC1	26% (inactive)
COc1cc2c3c(cccc3c1)C(=O)N(CCN(C)C)C2=O	-23% (inactive)
COC(=O)C1=C(C)NC(C)=C(C(=O)OCCCN2CCC(c3ccccc3)(c3ccccc3)CC2)C1c1cccc([N+](=O)[O-])c1 (stereo not drawn)	98% (active)
Cc1ccc(CCC2=CCCc3c2ccc2ccccc32)cc1	-5% (inactive)
CNC(=O)OCc1c(COC(=O)NC)c(-c2ccc(Cl)c(Cl)c2)n2c1CCC2	-14% (inactive)
Clc1ccccc1C1OC1c1ccccc1Cl (stereo not drawn)	-69% (inactive)
O=[N+]([O-])c1cc(CCl)ccc1CCl	54% (inactive)
S=c1[nH]nc(Nc2ccc(Cl)cc2)s1	8% (inactive)
BrCc1cccc2ccc3cccc(CBr)c3c12	-4% (inactive)
O=C1c2ccccc2-c2nc3ccccc3nc21	-10% (inactive)
CCCCCCCCCCCCCCCCCCNC	-40% (inactive)
CC[n+]1ccc2c(C)c3[nH]c4ccc(O)cc4c3c(C)c2c1	-3% (inactive)
Cc1ccc(-n2cc(-c3ccc(Cl)cc3)c(C#N)c2N)cc1	1% (inactive)
CC(=O)[O][Bi]([c]1ccccc1)[c]1ccccc1	79% (active)
CC1=C(SCCO)C(=O)c2ccccc2C1=O	3% (inactive)
C/C(=N\O)C1CC2C=C(C#N)C1N(Cc1ccccc1)C2 (stereo not drawn)	-3% (inactive)
CC(Br)C(=O)c1ccc2cc(Br)c3ccccc3c2c1 (stereo not drawn)	-1% (inactive)
Oc1cccc2c(Cl)ccnc12	98% (active)
Cc1cc(S(=O)(=O)/N=C(/NN)NNc2cccc(C(F)(F)F)n2)c(S)cc1Cl	-3% (inactive)
O=C1C2C(C(=O)N1c1ccc(OCc3ccccc3)cc1)C1c3ccccc3C2C2CCCCN21 (stereo not drawn)	-6% (inactive)
Nc1ccccc1CC(O)C(=O)O (stereo not drawn)	21% (inactive)
O=C(O)C1CCCCC1c1c2ccc(=O)c(O)c-2oc2c(O)c(O)ccc12 (stereo not drawn)	-25% (inactive)
O=C1C(=O)c2ccccc2C=C1[N+](=O)[O-]	11% (inactive)
C(CCSC1=NCCN1)CSC1=NCCN1 (tested in a mixture with another compound)	63% (inactive)
N#Cc1c(N)[nH]c2ccc(Sc3ccccc3)cc12	4% (inactive)
CC[C@@]1(O)C(=O)OCc2c1cc1n(c2=O)Cc2cc3c(N)cccc3nc2-1	-8% (inactive)

Same assay, conditions: S. cerevisiae wt2 strain growth inhibition; at 33.0 µM; active compounds read high

SMILES	growth inhibition
S=C(S)NN1CCOCC1	34% (inactive)
COc1cc2c3c(cccc3c1)C(=O)N(CCN(C)C)C2=O	-12% (inactive)
COC(=O)C1=C(C)NC(C)=C(C(=O)OCCCN2CCC(c3ccccc3)(c3ccccc3)CC2)C1c1cccc([N+](=O)[O-])c1 (stereo not drawn)	97% (active)
Cc1ccc(CCC2=CCCc3c2ccc2ccccc32)cc1	-8% (inactive)
CNC(=O)OCc1c(COC(=O)NC)c(-c2ccc(Cl)c(Cl)c2)n2c1CCC2	62% (inactive)
Clc1ccccc1C1OC1c1ccccc1Cl (stereo not drawn)	-46% (inactive)
O=[N+]([O-])c1cc(CCl)ccc1CCl	96% (active)
S=c1[nH]nc(Nc2ccc(Cl)cc2)s1	82% (active)
BrCc1cccc2ccc3cccc(CBr)c3c12	-6% (inactive)
O=C1c2ccccc2-c2nc3ccccc3nc21	28% (inactive)
CCCCCCCCCCCCCCCCCCNC	-24% (inactive)
CC[n+]1ccc2c(C)c3[nH]c4ccc(O)cc4c3c(C)c2c1	-1% (inactive)
Cc1ccc(-n2cc(-c3ccc(Cl)cc3)c(C#N)c2N)cc1	3% (inactive)
CC(=O)[O][Bi]([c]1ccccc1)[c]1ccccc1	96% (active)
CC1=C(SCCO)C(=O)c2ccccc2C1=O	18% (inactive)
C/C(=N\O)C1CC2C=C(C#N)C1N(Cc1ccccc1)C2 (stereo not drawn)	-2% (inactive)
CC(Br)C(=O)c1ccc2cc(Br)c3ccccc3c2c1 (stereo not drawn)	3% (inactive)
Oc1cccc2c(Cl)ccnc12	97% (active)
Cc1cc(S(=O)(=O)/N=C(/NN)NNc2cccc(C(F)(F)F)n2)c(S)cc1Cl	-5% (inactive)
O=C1C2C(C(=O)N1c1ccc(OCc3ccccc3)cc1)C1c3ccccc3C2C2CCCCN21 (stereo not drawn)	18% (inactive)
Nc1ccccc1CC(O)C(=O)O (stereo not drawn)	90% (active)
O=C(O)C1CCCCC1c1c2ccc(=O)c(O)c-2oc2c(O)c(O)ccc12 (stereo not drawn)	13% (inactive)
O=C1C(=O)c2ccccc2C=C1[N+](=O)[O-]	28% (inactive)
C(CCSC1=NCCN1)CSC1=NCCN1 (tested in a mixture with another compound)	99% (active)
N#Cc1c(N)[nH]c2ccc(Sc3ccccc3)cc12	92% (active)
CC[C@@]1(O)C(=O)OCc2c1cc1n(c2=O)Cc2cc3c(N)cccc3nc2-1	-3% (inactive)

Same assay, conditions: S. cerevisiae wt2 strain growth inhibition; at 100.0 µM; active compounds read high

SMILES	growth inhibition
S=C(S)NN1CCOCC1	31% (inactive)
COc1cc2c3c(cccc3c1)C(=O)N(CCN(C)C)C2=O	5% (inactive)
COC(=O)C1=C(C)NC(C)=C(C(=O)OCCCN2CCC(c3ccccc3)(c3ccccc3)CC2)C1c1cccc([N+](=O)[O-])c1 (stereo not drawn)	91% (active)
Cc1ccc(CCC2=CCCc3c2ccc2ccccc32)cc1	-8% (inactive)
CNC(=O)OCc1c(COC(=O)NC)c(-c2ccc(Cl)c(Cl)c2)n2c1CCC2	97% (active)
Clc1ccccc1C1OC1c1ccccc1Cl (stereo not drawn)	-16% (inactive)
O=[N+]([O-])c1cc(CCl)ccc1CCl	99% (active)
S=c1[nH]nc(Nc2ccc(Cl)cc2)s1	98% (active)
BrCc1cccc2ccc3cccc(CBr)c3c12	-4% (inactive)
O=C1c2ccccc2-c2nc3ccccc3nc21	61% (inactive)
CCCCCCCCCCCCCCCCCCNC	82% (active)
CC[n+]1ccc2c(C)c3[nH]c4ccc(O)cc4c3c(C)c2c1	13% (inactive)
Cc1ccc(-n2cc(-c3ccc(Cl)cc3)c(C#N)c2N)cc1	4% (inactive)
CC(=O)[O][Bi]([c]1ccccc1)[c]1ccccc1	96% (active)
CC1=C(SCCO)C(=O)c2ccccc2C1=O	17% (inactive)
C/C(=N\O)C1CC2C=C(C#N)C1N(Cc1ccccc1)C2 (stereo not drawn)	-2% (inactive)
CC(Br)C(=O)c1ccc2cc(Br)c3ccccc3c2c1 (stereo not drawn)	4% (inactive)
Oc1cccc2c(Cl)ccnc12	98% (active)
Cc1cc(S(=O)(=O)/N=C(/NN)NNc2cccc(C(F)(F)F)n2)c(S)cc1Cl	18% (inactive)
O=C1C2C(C(=O)N1c1ccc(OCc3ccccc3)cc1)C1c3ccccc3C2C2CCCCN21 (stereo not drawn)	94% (active)
Nc1ccccc1CC(O)C(=O)O (stereo not drawn)	95% (active)
O=C(O)C1CCCCC1c1c2ccc(=O)c(O)c-2oc2c(O)c(O)ccc12 (stereo not drawn)	73% (active)
O=C1C(=O)c2ccccc2C=C1[N+](=O)[O-]	75% (active)
C(CCSC1=NCCN1)CSC1=NCCN1 (tested in a mixture with another compound)	99% (active)
N#Cc1c(N)[nH]c2ccc(Sc3ccccc3)cc12	96% (active)
CC[C@@]1(O)C(=O)OCc2c1cc1n(c2=O)Cc2cc3c(N)cccc3nc2-1	-16% (inactive)
